Results taken from the supplement of paper PMC6555819.

system: PXR homodimer (NR concentration 270 nM); test: PBM binding z-score (relative to random genomic background probes); higher = stronger binding; sequences stand for … in GC…GCGATTGACAGCGTAGAATGAAGG
Outline: (§1)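 Scanned fluorescence from custom Agilent 4×180K protein-binding microarrays was regression-normalized. Binding z-scores use random background probes as reference. Ligand-free nuclear receptor dimers were incubated on the arrays for 1 h and detected with antibodies against each partner (one per run).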

Sequence	PBM binding z-score
CGAACTAGGGCATCCAGGACAGTGAATACATTGA	0.524
TCGAATAGGTTAGTCGGGGCATTCAGCCAACATA	0.0716
TCTGGGAGGACACGAAAGGTCAGAGCTCGACATC	0.802
CCGAGTAGGTTATGGGGCATACAGGCAACGGTGA	-0.0326
CAGCCTAGGTCAGGGCCAGTTTAGGAGGAACGTT	-0.16
TAGCCTAGGTCAAGGGCCAGTATACCACGCGAAC	-0.234
ACTAGTTGGTCAGCTGAGGTCATACACAATTCGG	3.46
CGTCCAAGGTCAAGGTCAGTCAAAGAGACTCGAA	1.7
AGTCAAAGTTCGTCTAGGTAACGTAAGATATGCT	1.83
CGTTAAAGTTCAACTAAGGTAACGTAAAGCACGC	3.31
ACTTACGGGTCAACGAGGGTATAGCACGCGTATA	1.09
ATCTCTAAGTAAAGATAGTTCAGTGAATGCAAAT	0.715
GATACAGGGTCAGCTAGAGGCTAGAGTATGGAAA	-0.0961
CCAGACAGGTGAGAAGGGAACTCAGCCTCGATTA	0.169
CCTGCTAAGTCAATGGTCAGCTAAAGCAGCTCGC	-0.531
CTACCAAGGTGAACAAGGTCGCTGATTACTATTC	0.349
CCTGCTAGGTCATGATCAGCTAATCTACAGTATG	-0.328
TCTAGCAGGACAGAGGGTCACTCAAGAGGTACGG	-0.392
ACTAGCAGGCCAAGTTTGGTTCACTCAAACAAAG	0.256
ATCTCTAGCTAACAAGTTCAGTGAAAGAGAGGAC	1.62

Sequence	PBM binding z-score
TCTATCAGGCCAGAGGGTCACTCAAGAGGTACGG	0.211
GTACCAAGGTGCATAGGTCGTTGATGAGTAGGCG	-0.124
GCTATTACTTGAAAGGGCAACCGAATGATTCTCG	-0.0796
TGTCAAAGTTCAGAGGTAACGTAAGTATCCACAC	0.858
TGGAGTAGGTTAGGGGCATTCAGAATGGCGTCGA	1.43
CCTTACGGGTCACTCCAGTTTATAGCATCGGAGT	1.06
CCGTCTGGGGCAGAAAGGTTACCATACCATCCGG	-0.115
CCTAGTTGGTCAGGAGGGCACACACCGGATATGA	0.17
TCTATTCGTTGATTAGGGCAACCGAAACAGCGGA	0.0175
GCTGCTAGGTCCGGTTGGTCAGCTAACGGGTACG	-0.913
GGAACGAGGGCAAAGTGGATAGCATCTGTCGACG	0.241
GCTAGCAGGCCATTTGGGTCTCTCAATGACGGGC	-0.68
ATCGAAAGTTCGAAGGTGAGTATACCCACCCGAA	-0.00599
AGAATGAGGTTATTAAAATCAGGGAATTGCGGTC	0.34
ATCTCTAGGTAACAAGTTCAGTGGAAGAGAGGAC	1.48
GGAACGAGGGCAAAGTTGAAAGCATCTGTCGACG	0.337
TCTTTTAGATCAAAGGTTAAGAAAGCCGAAGCCT	0.154
AGAGCGAGGGCACGCTGAGTTGATAGCAGAGTAG	-0.217
ACTCGGAGGACAAAGGTCTGAGCTACGCCAGTGA	-0.379

system: RARa:RXR (NR concentration 270 nM, RXRa partner concentration 90 nM); test: as above
Outline: as §1

Sequence	PBM binding z-score
CGAACTAGGGCATCCAGGACAGTGAATACATTGA	0.0025
TCGAATAGGTTAGTCGGGGCATTCAGCCAACATA	0.628
TCTGGGAGGACACGAAAGGTCAGAGCTCGACATC	4.77
CCGAGTAGGTTATGGGGCATACAGGCAACGGTGA	-0.237
CAGCCTAGGTCAGGGCCAGTTTAGGAGGAACGTT	1.32
TAGCCTAGGTCAAGGGCCAGTATACCACGCGAAC	2.31
ACTAGTTGGTCAGCTGAGGTCATACACAATTCGG	4.45
CGTCCAAGGTCAAGGTCAGTCAAAGAGACTCGAA	5.42
AGTCAAAGTTCGTCTAGGTAACGTAAGATATGCT	1.34
CGTTAAAGTTCAACTAAGGTAACGTAAAGCACGC	3.9
ACTTACGGGTCAACGAGGGTATAGCACGCGTATA	4.78
ATCTCTAAGTAAAGATAGTTCAGTGAATGCAAAT	1.08
GATACAGGGTCAGCTAGAGGCTAGAGTATGGAAA	3.58
CCAGACAGGTGAGAAGGGAACTCAGCCTCGATTA	-0.0265
CCTGCTAAGTCAATGGTCAGCTAAAGCAGCTCGC	-0.153
CTACCAAGGTGAACAAGGTCGCTGATTACTATTC	1.89
CCTGCTAGGTCATGATCAGCTAATCTACAGTATG	2.08
TCTAGCAGGACAGAGGGTCACTCAAGAGGTACGG	2.3
ACTAGCAGGCCAAGTTTGGTTCACTCAAACAAAG	0.113
ATCTCTAGCTAACAAGTTCAGTGAAAGAGAGGAC	0.744

Sequence	PBM binding z-score
TCTATCAGGCCAGAGGGTCACTCAAGAGGTACGG	2.39
GTACCAAGGTGCATAGGTCGTTGATGAGTAGGCG	1.1
GCTATTACTTGAAAGGGCAACCGAATGATTCTCG	0.627
TGTCAAAGTTCAGAGGTAACGTAAGTATCCACAC	3.43
TGGAGTAGGTTAGGGGCATTCAGAATGGCGTCGA	0.932
CCTTACGGGTCACTCCAGTTTATAGCATCGGAGT	3.6
CCGTCTGGGGCAGAAAGGTTACCATACCATCCGG	1.51
CCTAGTTGGTCAGGAGGGCACACACCGGATATGA	0.233
TCTATTCGTTGATTAGGGCAACCGAAACAGCGGA	0.417
GCTGCTAGGTCCGGTTGGTCAGCTAACGGGTACG	-0.552
GGAACGAGGGCAAAGTGGATAGCATCTGTCGACG	0.674
GCTAGCAGGCCATTTGGGTCTCTCAATGACGGGC	-0.418
ATCGAAAGTTCGAAGGTGAGTATACCCACCCGAA	1.67
AGAATGAGGTTATTAAAATCAGGGAATTGCGGTC	1.44
ATCTCTAGGTAACAAGTTCAGTGGAAGAGAGGAC	1.15
GGAACGAGGGCAAAGTTGAAAGCATCTGTCGACG	2.95
TCTTTTAGATCAAAGGTTAAGAAAGCCGAAGCCT	2.88
AGAGCGAGGGCACGCTGAGTTGATAGCAGAGTAG	0.737
ACTCGGAGGACAAAGGTCTGAGCTACGCCAGTGA	-0.531
